What all share (experiment): DAPPL (digital affinity profiling via proximity ligation, sequencing); 10 mM Tris-HCl pH 7.5, 50 mM NaCl, 1 mM DTT, 4% glycerol, room temperature, 30 min; GST-TFs on glutathione beads, 16-mer random dsDNA library, 0.1% formaldehyde crosslink after washing; high values mean tight binding
Details in all cases: protein: recombinant; tags: N-terminal GST; dsDNA, one strand shown

One assay deals with T1, ELK1 (Homo sapiens, UniProt P19419 1-428).
T1 sequence: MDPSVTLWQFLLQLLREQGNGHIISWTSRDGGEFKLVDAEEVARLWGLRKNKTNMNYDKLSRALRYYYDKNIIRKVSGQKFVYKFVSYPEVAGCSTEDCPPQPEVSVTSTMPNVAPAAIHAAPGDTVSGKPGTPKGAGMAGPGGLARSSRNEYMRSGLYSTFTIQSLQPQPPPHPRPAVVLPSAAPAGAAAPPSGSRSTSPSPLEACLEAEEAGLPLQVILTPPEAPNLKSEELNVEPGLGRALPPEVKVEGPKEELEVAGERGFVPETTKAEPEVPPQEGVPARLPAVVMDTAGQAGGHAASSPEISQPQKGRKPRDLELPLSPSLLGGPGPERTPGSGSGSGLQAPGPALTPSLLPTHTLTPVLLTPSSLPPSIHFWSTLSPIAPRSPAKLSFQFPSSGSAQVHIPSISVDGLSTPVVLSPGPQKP
A digest of the protocol: (§1)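 Each value of binding signal is a hexamer's read frequency for a factor divided by the same hexamer's frequency in the tag-only sample. Barcoded, bead-captured GST fusions of human transcription factors made in yeast were pooled with that sample and incubated with 200 nmole of a random double-stranded 16-mer DNA library in Tris/NaCl/DTT/glycerol buffer at room temperature for 30 min. Washing, 0.1% formaldehyde crosslinking, proximity ligation, PCR and Illumina NextSeq500 sequencing followed.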

A further assay concerns the target T2, GABPA (Homo sapiens, UniProt Q06546 1-454).
T2 sequence: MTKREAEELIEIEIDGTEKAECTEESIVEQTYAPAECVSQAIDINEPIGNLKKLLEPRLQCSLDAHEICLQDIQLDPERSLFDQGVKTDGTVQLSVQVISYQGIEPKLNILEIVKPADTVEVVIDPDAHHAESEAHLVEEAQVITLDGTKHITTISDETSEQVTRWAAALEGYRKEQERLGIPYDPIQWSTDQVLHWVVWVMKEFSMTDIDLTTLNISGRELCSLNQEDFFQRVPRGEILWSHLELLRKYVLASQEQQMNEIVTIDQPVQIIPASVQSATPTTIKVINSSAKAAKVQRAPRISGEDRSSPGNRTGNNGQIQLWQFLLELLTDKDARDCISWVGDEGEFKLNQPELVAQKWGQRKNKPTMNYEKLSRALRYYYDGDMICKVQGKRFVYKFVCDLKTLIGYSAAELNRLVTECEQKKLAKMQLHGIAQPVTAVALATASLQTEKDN
The essentials: as §1

The target in another assay is SPIB (Homo sapiens, UniProt Q01892 1-262). A digest of the protocol: as §1
SPIB, sequence (Q01892 whole entry): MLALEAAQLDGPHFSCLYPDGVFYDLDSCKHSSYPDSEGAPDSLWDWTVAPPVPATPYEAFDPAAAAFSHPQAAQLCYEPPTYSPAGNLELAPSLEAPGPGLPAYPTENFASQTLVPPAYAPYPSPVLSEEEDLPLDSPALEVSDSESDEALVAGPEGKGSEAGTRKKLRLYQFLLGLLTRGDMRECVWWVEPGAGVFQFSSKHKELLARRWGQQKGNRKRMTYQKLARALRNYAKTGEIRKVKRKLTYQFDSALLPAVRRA
Another assay concerns the target ETV5 (Homo sapiens, UniProt P41161 1-510). A digest of the protocol: as §1
A further assay addresses T3, SPIC (Homo sapiens, UniProt Q8N5J4 1-248).
T3 sequence: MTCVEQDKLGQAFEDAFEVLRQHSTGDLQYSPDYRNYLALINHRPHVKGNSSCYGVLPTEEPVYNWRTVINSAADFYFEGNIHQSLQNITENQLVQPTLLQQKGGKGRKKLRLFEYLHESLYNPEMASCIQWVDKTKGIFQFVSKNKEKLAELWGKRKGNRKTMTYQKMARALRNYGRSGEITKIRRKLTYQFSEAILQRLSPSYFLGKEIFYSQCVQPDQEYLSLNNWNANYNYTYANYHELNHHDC
A digest of the protocol:
as §1

The target of the next assay is ELF4 (Homo sapiens, UniProt Q99607 1-663). A digest of the protocol: as §1
ELF4, sequence (Q99607 whole entry): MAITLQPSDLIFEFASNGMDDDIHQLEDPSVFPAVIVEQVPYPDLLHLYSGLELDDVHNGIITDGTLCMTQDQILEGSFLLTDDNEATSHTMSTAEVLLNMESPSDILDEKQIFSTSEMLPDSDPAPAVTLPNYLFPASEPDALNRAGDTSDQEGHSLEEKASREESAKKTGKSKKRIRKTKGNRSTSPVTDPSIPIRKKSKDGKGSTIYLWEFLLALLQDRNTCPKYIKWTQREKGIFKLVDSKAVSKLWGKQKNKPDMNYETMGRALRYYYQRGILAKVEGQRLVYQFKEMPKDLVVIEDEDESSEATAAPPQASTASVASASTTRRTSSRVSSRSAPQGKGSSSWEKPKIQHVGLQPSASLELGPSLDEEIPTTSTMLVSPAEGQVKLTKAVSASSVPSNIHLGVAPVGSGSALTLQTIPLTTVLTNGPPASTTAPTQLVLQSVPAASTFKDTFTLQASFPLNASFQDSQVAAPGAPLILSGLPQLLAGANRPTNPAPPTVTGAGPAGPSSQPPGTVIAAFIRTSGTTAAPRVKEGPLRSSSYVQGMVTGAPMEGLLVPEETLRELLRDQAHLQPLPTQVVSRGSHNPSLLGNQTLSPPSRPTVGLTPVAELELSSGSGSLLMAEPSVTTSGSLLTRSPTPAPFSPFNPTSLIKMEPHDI
Another assay has as its target T4, ELK4 (Homo sapiens, UniProt P28324-2 1-405).
T4 sequence: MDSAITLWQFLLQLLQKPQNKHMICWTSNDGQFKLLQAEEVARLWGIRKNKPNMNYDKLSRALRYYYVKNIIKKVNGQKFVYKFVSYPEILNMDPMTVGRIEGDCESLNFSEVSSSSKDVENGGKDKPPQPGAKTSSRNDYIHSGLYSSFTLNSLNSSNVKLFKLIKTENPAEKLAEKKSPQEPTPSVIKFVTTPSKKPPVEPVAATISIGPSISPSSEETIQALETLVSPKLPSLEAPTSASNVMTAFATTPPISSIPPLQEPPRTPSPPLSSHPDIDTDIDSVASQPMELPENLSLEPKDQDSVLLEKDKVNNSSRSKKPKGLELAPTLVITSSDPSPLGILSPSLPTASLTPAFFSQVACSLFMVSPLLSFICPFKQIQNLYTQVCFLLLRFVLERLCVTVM
The essentials:
as §1

The next assay addresses T5, ELF3 (Homo sapiens, UniProt P78545 1-371).
T5 sequence: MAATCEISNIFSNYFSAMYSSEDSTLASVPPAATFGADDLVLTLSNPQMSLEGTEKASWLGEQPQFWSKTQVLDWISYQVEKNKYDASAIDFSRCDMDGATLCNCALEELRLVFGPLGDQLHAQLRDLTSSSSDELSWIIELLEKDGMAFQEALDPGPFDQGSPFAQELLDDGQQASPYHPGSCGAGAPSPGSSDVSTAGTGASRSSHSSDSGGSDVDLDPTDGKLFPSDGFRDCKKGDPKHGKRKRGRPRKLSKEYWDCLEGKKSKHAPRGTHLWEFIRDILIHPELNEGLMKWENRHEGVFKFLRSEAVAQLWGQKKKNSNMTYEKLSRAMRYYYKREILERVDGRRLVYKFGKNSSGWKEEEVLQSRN
A digest of the protocol: as §1

The next assay deals with T6, ETV3L (Homo sapiens, UniProt Q6ZN32 1-361).
T6 sequence: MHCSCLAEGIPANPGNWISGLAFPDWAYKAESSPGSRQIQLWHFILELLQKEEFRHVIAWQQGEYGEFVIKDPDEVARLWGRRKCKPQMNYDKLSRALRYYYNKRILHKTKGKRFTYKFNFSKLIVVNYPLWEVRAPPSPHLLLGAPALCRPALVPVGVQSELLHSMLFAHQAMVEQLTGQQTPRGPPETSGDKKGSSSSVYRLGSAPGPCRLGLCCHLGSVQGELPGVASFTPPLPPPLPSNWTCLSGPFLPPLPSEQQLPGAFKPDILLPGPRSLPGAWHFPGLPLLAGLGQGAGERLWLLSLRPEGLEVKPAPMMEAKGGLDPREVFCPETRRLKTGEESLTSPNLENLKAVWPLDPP
A digest of the protocol:
as §1

A further assay addresses T7, ETV7 (Homo sapiens, UniProt Q9Y603 1-341).
T7 sequence: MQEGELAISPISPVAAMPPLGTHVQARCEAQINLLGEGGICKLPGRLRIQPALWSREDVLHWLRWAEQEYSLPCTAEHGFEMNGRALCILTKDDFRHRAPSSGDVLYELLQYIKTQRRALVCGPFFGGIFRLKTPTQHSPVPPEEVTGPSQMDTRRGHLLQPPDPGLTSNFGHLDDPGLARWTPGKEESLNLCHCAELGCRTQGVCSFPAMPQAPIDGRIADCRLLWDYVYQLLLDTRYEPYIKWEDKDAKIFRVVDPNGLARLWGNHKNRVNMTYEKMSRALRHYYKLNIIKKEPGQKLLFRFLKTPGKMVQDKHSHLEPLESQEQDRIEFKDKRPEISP
A digest of the protocol: as §1

The target in a further assay is T8, ETV3 (Homo sapiens, UniProt P41162-2 1-143).
T8 sequence: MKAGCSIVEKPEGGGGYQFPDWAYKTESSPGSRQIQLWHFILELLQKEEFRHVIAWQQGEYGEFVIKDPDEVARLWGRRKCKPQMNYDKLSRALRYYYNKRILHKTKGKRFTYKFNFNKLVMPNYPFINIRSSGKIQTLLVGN
A digest of the protocol: as §1

The results in this text go back to PMC7862700, “An all-to-all approach to the identification of sequence-specific readers for epigenetic DNA modifications on cytosine”.

ETV5, sequence (P41161 whole entry): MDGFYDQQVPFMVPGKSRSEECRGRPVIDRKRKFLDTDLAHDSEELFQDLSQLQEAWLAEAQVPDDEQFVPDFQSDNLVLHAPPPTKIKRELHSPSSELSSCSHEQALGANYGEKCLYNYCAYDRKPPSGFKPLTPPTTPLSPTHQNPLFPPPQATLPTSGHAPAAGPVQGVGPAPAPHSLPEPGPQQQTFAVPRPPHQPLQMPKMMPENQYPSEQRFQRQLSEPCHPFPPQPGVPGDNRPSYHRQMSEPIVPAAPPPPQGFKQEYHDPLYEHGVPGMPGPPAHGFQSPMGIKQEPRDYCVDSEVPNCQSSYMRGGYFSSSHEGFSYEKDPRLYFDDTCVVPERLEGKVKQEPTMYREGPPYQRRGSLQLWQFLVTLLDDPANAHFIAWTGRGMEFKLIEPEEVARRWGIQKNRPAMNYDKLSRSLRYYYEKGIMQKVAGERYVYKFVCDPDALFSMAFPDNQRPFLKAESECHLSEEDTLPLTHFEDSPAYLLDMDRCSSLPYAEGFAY

With CGCGCG, the binding signal with ELK1 was 1.07 fold enrichment (6-mer frequency, TF over GST control); in the assay with GABPA, 1.05 fold enrichment (6-mer frequency, TF over GST control); in the assay with SPIB it was 1.11 fold enrichment (6-mer frequency, TF over GST control); with ETV5, 1.01 fold enrichment (6-mer frequency, TF over GST control); with SPIC, 1.14 fold enrichment (6-mer frequency, TF over GST control); in the assay with ELF4, 1 fold enrichment (6-mer frequency, TF over GST control). Also, the binding signal is 1.14 fold enrichment (6-mer frequency, TF over GST control) with ELK4; 1.06 fold enrichment (6-mer frequency, TF over GST control) in the assay with ELF3; 1.07 fold enrichment (6-mer frequency, TF over GST control) with ETV3L; 1.03 fold enrichment (6-mer frequency, TF over GST control) with ETV7; 1.1 fold enrichment (6-mer frequency, TF over GST control) with ETV3.
